Test results published in PubChem BioAssay AID1863 (Southern Research Specialized Biocontainment Screening …, 2009).
Values joined by “and” are separate entries in the source; they are usually repeats but may differ in a detail not shown here. Equal values may be shown once. About 480 (0.16%) of roughly 300,000 compounds were called active.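 The calls were made as follows: active = inhibition over 29.93%, a cutoff 3 SD above the screen mean, later confirmed by dose response; inconclusive = inhibition over 29.93% but no dose response follow-up; inactive = inhibition at most 29.93% or unconfirmed.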 These entries were drawn from the full list. Entries with a potency or affinity are not part of this list.

Assay: inhibitors of PhoP regulon expression, primary screen, Salmonella Typhimurium, GFP reporter (AID 1863);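 also: 0% = low Mg2+ inducing control and 100% = high Mg2+ repressing control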
Conditions: S. Typhimurium PhoP-regulated promoter GFP reporter, 4 h; at 50 µM; active compounds read high

inhibition, inactive:
O=C(NCc1ccco1)C1CCCN(S(=O)(=O)c2ccc(Cl)cc2)C1 (configuration not stated) 0.1%, COc1ccc(-c2cccc(NC(=O)COc3ccc(Cl)cc3)c2)nn1 -8.03%, CCCCCCCC[n+]1cccc(C(=O)N(CC)CC)c1 7.46%, CCCCCCCCCC[n+]1cccc(C(=O)N(CC)CC)c1 11%, CCC(=O)NC(=S)Nc1ccc(N2CCN(C(=O)c3ccc(Cl)cc3)CC2)cc1 2.66%, CC(=O)/C=C1\SC(CC(=O)O)C(=O)N1c1ccccc1 (configuration not stated) -3.51%, COc1ccc2nc(SCC(N)=O)cc(C)c2c1 -2.01%, CN1CCCC(CN2c3ccccc3Sc3ccccc32)C1 (configuration not stated) 5.69%, CC1CCN(CC(O)CN2c3ccccc3Sc3ccccc32)CC1 (configuration not stated) 11.3%, O=C(O)c1cccc(N/N=C/c2cc(Br)cc(Br)c2O)c1 -5.01%, Cc1c(N=Cc2cc(Br)cc(Br)c2O)cccc1C(=O)O 20.2%, N#CCCn1nc(-c2ccccc2)c2ccccc2c1=O 0.37%, Cc1ccc(N2C(=O)Nc3ccccc3C2(O)C(=O)N2CCN(c3ccccn3)CC2)cc1C (configuration not stated) 1.22%, O=C(CS(=O)(=O)c1ccccc1)NC1CCCCC1 -0.8%, CC(CC(=O)Nc1ccccc1)NCCCN1CCCC1=O (configuration not stated) -13.5%, COc1ccc(C(=O)Nc2ccccc2C(=O)N2CCCCC2C)cc1 (configuration not stated) -7.49%, Cc1ccc(S(=O)(=O)N2CC(=NN=C(N)N)C2)cc1 6.04%, NC(N)=NN=C1CCC(c2ccccc2)CC1 (configuration not stated) -4.95%, COc1ccc(/C=N/NC(=O)c2ccc(COc3ccccc3Cl)o2)cc1 2.77%, CC(=O)Nc1ccc(Nc2nnc(-c3ccc(C)c(S(N)(=O)=O)c3)c3ccccc23)cc1 -2.89%, CC(C)(C)C1=CC(=O)C(N2CCOCC2)=CC1=O -2.73%, CC1=C(C)C(=O)C(N2CCOCC2)=CC1=O -8.01%, CC(NC(=O)COc1ccc(Oc2ccccc2)cc1)C(=O)O (configuration not stated) -6.64%, CC(=O)c1cccc(NC(=O)Nc2ccccc2)c1 4.67%, O=C(NC(c1ccc(Cl)cc1)c1cc(Cl)c2cccnc2c1O)c1cccnc1 (configuration not stated) 6.03%, OCCN1CCN(C(c2cccs2)c2ccc3cccnc3c2O)CC1 (configuration not stated) -47.6%, CCC(=O)NC(c1ccc(OC)cc1)c1cc(Cl)c2cccnc2c1O (configuration not stated) 2.08%, CN1CCN(C(c2ccc(C(F)(F)F)cc2)c2ccc3cccnc3c2O)CC1 (configuration not stated) 0.72%, CCOC(=O)N1CCN(S(=O)(=O)c2cccc3cccnc23)CC1 -11%, Oc1c(C(c2ccc(Cl)cc2)N2CCCC2)cc(Cl)c2cccnc12 (configuration not stated) 4.49%, CN1CCN(C(c2cccnc2)c2ccc3cccnc3c2O)CC1 (configuration not stated) -7.68%, COc1ccc(C(NC(C)=O)c2cc(Cl)c3cccnc3c2O)cc1OC (configuration not stated) 3%, CCC(c1nnnn1C(C)(C)CC)N(CCCN1CCOCC1)Cc1cc2cccc(C)c2[nH]c1=O (configuration not stated) 1.45%, CCn1nc(C)c(/C=N/NC(=O)Cn2nc(C)cc2C)c1C -4.2%, CCCCNC(=O)c1cc(-c2ccc(OC)c(OC)c2)on1 3.01%, Cc1c(C#N)c(N)nc2c3c(sc12)NC(=O)CC3c1ccccc1 (configuration not stated) -5.65%, COc1cccc(NC(=O)c2cc([N+](=O)[O-])ccc2NCc2cccnc2)c1 -4.37%, CCOC(=O)c1cn(CC(=O)Nc2cccc(F)c2)nn1 -11.4%, O=C(Cn1c(C(=O)O)cc2ccccc21)c1ccccc1 -2.79%, Cc1ccc(N2C(=O)N(CC(=O)N3CCOCC3)C(=O)C2C)cc1 (configuration not stated) 2.04%, COC(C(=O)Nc1ccnn1C1CCN(C(=O)c2ccc(C)cc2)CC1)c1ccccc1 (configuration not stated) 5.45%, O=S1(=O)CCOC[C@H](CC2CCCCC2)N1Cc1cccc(C(F)(F)F)c1 9.84%, CCC(=O)NC(c1cccs1)c1cc(Cl)c2cccnc2c1O (configuration not stated) 14.8%, Oc1c(C(c2ccccn2)N2CCC(Cc3ccccc3)CC2)cc(Cl)c2cccnc12 (configuration not stated) -3.77%, CCOc1ccc(C(Nc2cccnc2)c2cc(Cl)c3cccnc3c2O)cc1 (configuration not stated) 3.11%, CC(=O)NC(c1ccc(C)cc1)c1cc(Cl)c2cccnc2c1O (configuration not stated) -1.88%, O=C(NC(c1ccccc1)c1cc(Cl)c2cccnc2c1O)c1cccnc1 (configuration not stated) -10.8%, COc1ccc(C(NC(C)=O)c2cc(Cl)c3cccnc3c2O)cc1 (configuration not stated) 5.56%, CC(=O)NC(c1ccccc1)c1cc(Cl)c2cccnc2c1O (configuration not stated) 18.9%, CCCc1cc(=O)[nH]c(SCC(=O)Nc2ccc(Br)cc2)n1 -7.86%, CC1CCN(S(=O)(=O)c2ccc3c(c2)c(=O)c(C(=O)NCc2ccccc2Cl)cn3C)CC1 5.92%, Cc1ccc2occ(/C=C/C(=O)c3ccccc3O)c(=O)c2c1 1.62%, O=C(/C=C/c1ccc(O)c(O)c1)c1ccccc1O -12%, O=C(/C=C/c1ccccc1Cl)c1ccc(O)cc1 2.4%, O=C(/C=C/c1ccccc1Cl)c1ccc[nH]1 11.1%, Cc1cccc(/C=C/C(=O)c2cc(Br)ccc(=O)c2O)c1 23.4%, Cc1ccc(/C=C/C(=O)c2ccccc(=O)c2O)c(C)c1 7.66%, C=CCNC(=O)CSc1nnc(-c2ccccn2)n1Cc1ccccc1 7.3%, CCOC(=O)c1ccc(NC(=O)c2ccccc2N(C)S(=O)(=O)c2ccccc2)cc1 1.33%, Cc1ncc(CSCC(=O)Nc2cc(C(F)(F)F)ccc2Cl)c(CO)c1O 3.52%, C=C1CCC(OC(C)=O)C2(C)CCC3C(C)C(=O)OC3C12O (configuration not stated) 5.69%, COc1ccc(CN(CCN(C)C)c2ccccn2)cc1 5.26% and 0.005%, CC[N+](C)(C)CCN(Cc1ccc(Cl)cc1)c1ccccn1 1.17%, Cc1cccc(CCNC(=O)CN(C)S(=O)(=O)c2ccc3c(c2)c(=O)n(C)c(=O)n3C)c1 10.3%, Cc1ccc(N2C(=O)N(Cc3ccccc3C)c3ccccc3S2(=O)=O)cc1 3.76%, Cc1ccc(N=Nc2ccc(O)c3ncccc23)cc1 0.67%, O=C(N/N=C/c1ccc(O)c2ncccc12)c1cccc(Br)c1 -1.53%, Oc1ccc(F)c2cccnc12 -2.12%, Cc1ccccc1N=Nc1ccc(O)c2ncccc12 -2.25%, CN(c1ccc(C(=O)Nc2ccccc2C(=O)N2CCCC2)cc1)S(C)(=O)=O 1.89%, CCn1c(C(=O)O)c(CC(=O)Nc2ccccc2OC)c2ccccc21 -3.77%, CCC/C=C1/CCCOC(C(=O)NCc2ccccn2)(C(F)(F)F)C1 (configuration not stated) 4.57%, COC(=O)c1ccccc1NC(=O)Nc1ncccc1C 8.31%, C=CCn1c(-c2sc3nc(C)cc(C)c3c2N)n[nH]c1=S 1.92%, CN(Cc1ccccc1)S(=O)(=O)c1ccc(Cl)c(C(=O)NCCc2ccccn2)c1 -2.89%, Cc1ccc(S(=O)(=O)NC(=O)NCc2ccc(F)cc2)cc1 -2.51%, COc1ccc(-c2nnc(SCC(=O)NC(=O)NCc3ccccc3)o2)cc1 2.48%, CCCc1cc(=O)oc2cc(C)cc(OCC(=O)NCCCN3CCCC3=O)c12 -4.85%, Cn1nnnc1SCc1nc2ccccc2s1 -6.44%, COc1c(C(=O)Nc2ccc(CN3CCOCC3)cc2)cc2ccccc2c1Br 2.69%, C=CC1=C(C(=O)O)N2C(=O)C(NC(=O)Cc3ccccc3)C2SC1 (configuration not stated) -2.7%, CN(C)CCn1nnnc1SCC1=C(C(=O)O)N2C(=O)[C@@H](NC(=O)Cc3csc(N)n3)[C@H]2SC1 2.16%, CC1=C(C(=O)O)N2C(=O)C(NC(=O)c3ccn(C)n3)C2SC1 (configuration not stated) 5.21%, C[C@H]1[C@H](NC(=O)C(=NOC(C)(C)C(=O)O)c2csc(N)n2)C(=O)N1S(=O)(=O)O -6.02%, COC(c1ccccc1)(c1ccccc1)C(Oc1nccc(C)n1)C(=O)O (configuration not stated) -3.3%, COc1cccc(C(=O)Nc2cnc(NC(=O)c3ccco3)cc2C)c1 12.2%, C=CCN=C(NC#N)SCC(=O)c1cccc(OC)c1 -4.71%, O=C(NCCCn1ccnc1)/C(=C\c1ccc(Br)cc1)NC(=O)c1ccccc1F -5.42%, COc1cc(O)c(C(CC(=O)N2CCOCC2)c2cc(OC)c(OC)c(OC)c2)c(OC)c1 (configuration not stated) -0.44%, CO[C@H]1C=CO[C@@]2(C)Oc3c(C)c(O)c4c(O)c(c5c(c4c3C2=O)NC2(CCN(CC(C)C)CC2)N=5)=NC(=O)C(C)=CC=C[C@H](C)[C@H](O)[C@@H](C)[C@@H](O)[C@@H](C)[C@H](OC(C)=O)[C@@H]1C -10.1%, CO[C@H]1C=CO[C@@]2(C)Oc3c(C)c(O)c4c(O)c(c(C=NN5CCN(C6CCCC6)CC5)c(O)c4c3C2=O)NC(=O)C(C)=CC=C[C@H](C)[C@H](O)[C@@H](C)[C@@H](O)[C@@H](C)[C@H](OC(C)=O)[C@@H]1C -1.76%, COc1ccccc1CNC(=O)C(=O)NCC1OCCN1C(=O)c1cccs1 (configuration not stated) -7.58%
